Results filed as inconclusive are left out. Active and inactive are the calls of the source. The calls were made as follows: active = hit-call score of the fitted dose curve at least 0.9, where 1 is the maximum; inconclusive = response in the unintended direction; inactive = score below 0.9.

The nature of test [1]: TOX21_p53_BLA_p2_viability: Viability Assessment in the Tox21 HCT-116 p53 Agonism Beta-lactamase Assay, Phase 2 (AID 2283591).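 Also: compound exposure lasted 16 h at 37 °C; actives lower the ATP signal meaning cytotoxicity.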 The gist of the method: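 HCT116 p53-bla cells, 4000/well, dosed after 5 h plating (217-fold dilution of DMSO stocks) and incubated 16 h at 37C. Viability taken as cellular ATP by CellTiter-Glo luminescence after 30 min RT; signal loss marks cytotoxicity.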

Test [2] deals with Cellular tumor antigen p53 (Homo sapiens) (UniProt P04637). Description: TOX21_p53_BLA_p2_ratio: Tox21 HCT-116 p53 Agonism Beta-lactamase Assay, Ratio, Phase 2 (AID 2283592). The gist of the method:
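Ratio endpoint: beta-lactamase cleavage of CCF4-AM, blue (460 nm) over green (530 nm). HCT116 reporter line; 16 h treatment, 37C; substrate 2 h RT.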

For test [3] the target is unchanged. Description: TOX21_p53_BLA_p3_ratio: Tox21 HCT-116 p53 Agonism Beta-lactamase Assay, Ratio, Phase 3 (AID 2283596). The gist of the method: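 Cells were seeded at 4000/well, rested 5 h at 37C, then dosed with DMSO compound solutions (217-fold dilution) for 16 h. CCF4-AM substrate was loaded for 2 h at room temperature, and the 460/530 nm emission ratio was fitted for gain of signal versus DMSO.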

A short description of test [4]: TOX21_p53_BLA_p5_viability: Viability Assessment in the Tox21 HCT-116 p53 Agonism Beta-lactamase Assay, Phase 5 (AID 2283600). The gist of the method:
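Luciferase-coupled ATP quantitation of cells treated for 16 h (37C, 5% CO2) with test chemicals delivered in DMSO via a 217-fold dilution; 4000 cells/well; reagent incubated 30 min at room temperature before luminescence reading.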

For test [5], the target named is Cellular tumor antigen p53 (Homo sapiens) (UniProt P04637). The test can be described thus: TOX21_p53_BLA_p4_ratio: Tox21 HCT-116 p53 Agonism Beta-lactamase Assay, Ratio, Phase 4 (AID 2283601). The gist of the method:
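HCT-116 p53 beta-lactamase reporter cells (4000/well) preincubated 5 h, then compound (217-fold dilution of DMSO stock) for 16 h at 37C. CCF4-AM substrate added 2 h at room temperature; 460/530 nm emission ratio fitted upward versus DMSO.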

The target is the same in test [6]. Description: TOX21_p53_BLA_p5_ratio: Tox21 HCT-116 p53 Agonism Beta-lactamase Assay, Ratio, Phase 5 (AID 2283599). The gist of the method:
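HCT-116 p53-bla cells (4000/well) plated 5 h, dosed with compound (217-fold DMSO dilution) for 16 h at 37 C; CCF4-AM substrate 2 h at room temperature. Activity is the 460/530 nm emission ratio (405 nm excitation), fitted in gain-of-signal direction versus DMSO.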

Test [7] is described as follows: TOX21_p53_BLA_p4_viability: Viability Assessment in the Tox21 HCT-116 p53 Agonism Beta-lactamase Assay, Phase 4 (AID 2283597).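 Also: hits lower the luminescence signal meaning cytotoxicity.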 The gist of the method:
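Cytotoxicity was inferred from loss of CellTiter-Glo luminescence. HCT116 cells had been dosed with compounds after 5 h plating, incubated 16 h at 37C and 5% CO2, and exposed to the CCF4-AM substrate for 2 h.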

Cellular tumor antigen p53 (Homo sapiens), sequence (P04637 whole entry, looked up): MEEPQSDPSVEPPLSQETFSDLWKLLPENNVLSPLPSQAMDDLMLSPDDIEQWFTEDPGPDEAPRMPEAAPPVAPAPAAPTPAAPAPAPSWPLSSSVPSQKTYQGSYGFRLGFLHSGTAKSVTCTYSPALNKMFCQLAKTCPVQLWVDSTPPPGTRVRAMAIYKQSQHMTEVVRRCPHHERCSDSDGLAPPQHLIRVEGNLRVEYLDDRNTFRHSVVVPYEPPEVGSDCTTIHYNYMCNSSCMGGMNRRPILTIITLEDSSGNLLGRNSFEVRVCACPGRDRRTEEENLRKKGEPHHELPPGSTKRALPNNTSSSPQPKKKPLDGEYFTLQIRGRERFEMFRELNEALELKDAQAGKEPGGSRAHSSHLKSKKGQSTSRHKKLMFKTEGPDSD

With `COc1cccc(OC)c1C(=O)N[C@@H]1C(=O)N2[C@@H]1SC(C)(C)[C@@H]2C(=O)O`, the call in test [1], in test [2], in test [3], in test [4] and in test [5] was inactive.
As for `O=C(O)c1ccccc1C(=O)Nc1ccc(S(=O)(=O)Nc2nccs2)cc1`, the call in test [1], in test [2], in test [3], in test [6] and in test [5] was inactive.
In the case of `Cc1cc2c(OCC(CNC(C)(C)C)OC(=O)c3ccccc3)cccc2[nH]1` (centres undefined), the outcome in test [1], in test [2], in test [3] and in test [4] was inactive.
On to `O=C1c2ccccc2C(=O)C1c1ccc(Cl)cc1`, for which the outcome in test [1], in test [2], in test [3] and in test [4] was inactive.
`O=C(O)c1ccc(OCCn2ccnc2)cc1`: the compound was classed as inactive in test [1], in test [2], in test [3], in test [4] and in test [5].
For the compound `CCC(=O)OC(=O)CC`, the call in test [1], in test [2], in test [3], in test [4] and in test [5] was inactive.
Turning to `NC[C@@H]1O[C@H](O[C@H]2[C@@H](O)[C@H](O[C@@H]3[C@@H](O)[C@H](N)C[C@H](N)[C@H]3O[C@H]3O[C@H](CO)[C@@H](O)[C@H](O)[C@H]3N)O[C@@H]2CO)[C@H](N)[C@@H](O)[C@@H]1O`, the outcome in test [1], in test [2], in test [3], in test [6] and in test [5] was inactive.
Regarding `C=CCSCC1Nc2cc(Cl)c(S(N)(=O)=O)cc2S(=O)(=O)N1` (centres undefined), the call in test [1], in test [2], in test [3] and in test [5] was inactive. Besides, in test [6], the AC50 was 0.059 nM (active).
As to `O=[N+]([O-])c1cccc(S(=O)(=O)NCCNS(=O)(=O)c2cccc([N+](=O)[O-])c2)c1`, the compound was classed as inactive in test [1], in test [2], in test [3], in test [4] and in test [5].
On to `NS(=O)(=O)c1ccccc1OC(F)(F)F`, for which the result in test [1], in test [2], in test [3], in test [4] and in test [5] was inactive.
On to `CC(C)OC(=O)Nc1ccc2nc(-c3cscn3)[nH]c2c1`, for which, in test [1], the outcome was inactive. For the same compound, the AC50 in test [2] was 1.52 µM (active); in test [3], 2.6 µM (active); in test [6] it was 2330 nM (active); in test [5] it was 1.09 µM (active).
In the case of `CN(CC1(C)CCCO1)S(=O)(=O)c1ccc(Cl)c(S(N)(=O)=O)c1` (centres undefined), the compound was called inactive in test [1], in test [2], in test [3], in test [4] and in test [5].
As for `CN1CCCCC1CCN1c2ccccc2Sc2ccc(S(C)=O)cc21` (centres undefined), the outcome in test [1], in test [2], in test [3], in test [6] and in test [5] was inactive.
Consider `CC(C)CCCC(C)CCCC(C)CCCCC(C)CCCC(C)CCCC(C)C` (centres undefined), for which the compound was classed as inactive in test [1], in test [2], in test [3], in test [4] and in test [5].
`CC(=O)Nc1ccc(C(=O)O)cc1`: the compound was classed as inactive in test [1], in test [2], in test [3], in test [4] and in test [5].
As for `CCC(C)O` (centres undefined), the outcome in test [1], in test [2], in test [3] and in test [4] was inactive.
Turning to `Cc1ccc(S(=O)(=O)NC2CCCCC2)cc1`, the outcome in test [1], in test [2], in test [3] and in test [4] was inactive.
Turning to `CN1CCC(=C2c3ccccc3C=Cc3ccccc32)CC1`, the results for the concentration at half-maximal activity (AC50) in test [1] and in test [2] were 39.3 µM (active) and 43.2 µM (active), respectively. In addition, the outcome in test [3], in test [6] and in test [5] was inactive.
Turning to `CCN(CC)CCOC(=O)c1ccc(N)cc1Cl`, the compound was called inactive in test [1], in test [2], in test [3], in test [6] and in test [5].
In the case of `O=C1NC(=O)[C@@]2(CCOc3ccc(F)cc32)N1`, the compound was called inactive in test [1], in test [2], in test [7], in test [6], in test [4] and in test [5].
In the case of `CCCCOCCOC(=O)COc1cc(Cl)c(Cl)cc1Cl`, the compound was called inactive in test [1], in test [2] and in test [7].
For `COc1cc(-c2ccc(N=C=O)c(OC)c2)ccc1N=C=O`, the outcome in test [1], in test [2], in test [7], in test [6] and in test [5] was inactive.
As to `CCCCCCCC/C=C\CCCCCCCCN`, the result in test [1], in test [2], in test [7], in test [6] and in test [5] was inactive.
`NC(CS)C(=O)O` (centres undefined): the result in test [1], in test [2], in test [3] and in test [5] was inactive.
For `Nc1ccccn1`, the result in test [1], in test [2], in test [7], in test [6], in test [4] and in test [5] was inactive.
Regarding `Cc1cc(Cl)c(C)cc1Cl`, the result in test [1], in test [2], in test [7], in test [6] and in test [5] was inactive.
Regarding `CO[C@H]1O[C@H](CO)[C@@H](O)[C@H](O)[C@H]1O`, the compound was called inactive in test [1], in test [2] and in test [7].
Consider `CC(=O)Oc1cccc(C(=O)O)c1OC(C)=O`, for which the compound was called inactive in test [1], in test [2], in test [7], in test [6] and in test [4].
For `CCC(C)=NO[Si](C)(ON=C(C)CC)ON=C(C)CC`, the compound was called inactive in test [1], in test [2], in test [7], in test [6], in test [4] and in test [5].

The values are drawn from PubChem BioAssay (EPA / NIEHS).
